Measurements from publication PMC7819943, “Rice protein-binding microarrays: a tool to detect cis-acting elements near promoter regions in rice”.
In all, about 35,000 sequences were measured (“fluorescence intensity (a.u.)”: median about 10,000, highest 2% from about 52,000 on). This excerpt belongs to a sample that is enriched for the highest values.

biological target: T1, OsWOX13 (Oryza sativa, UniProt Q5QMM3 1-267); assay: protein-binding microarray (RPBM); PBS, 2% BSA, 51.3 ng/ul salmon testes DNA, 50 uM zinc acetate, 200 nM TF, 25 C, 1 h; high values mean tight binding; conditions: protein: recombinant; tags: N-terminal polyhistidine and DsRed monomer fusion (pET32a); label: CyDye5-dUTP incorporated in the synthesized complementary strand; 3' TTTTT single-stranded linker to array surface; dsDNA, one strand shown
T1 sequence: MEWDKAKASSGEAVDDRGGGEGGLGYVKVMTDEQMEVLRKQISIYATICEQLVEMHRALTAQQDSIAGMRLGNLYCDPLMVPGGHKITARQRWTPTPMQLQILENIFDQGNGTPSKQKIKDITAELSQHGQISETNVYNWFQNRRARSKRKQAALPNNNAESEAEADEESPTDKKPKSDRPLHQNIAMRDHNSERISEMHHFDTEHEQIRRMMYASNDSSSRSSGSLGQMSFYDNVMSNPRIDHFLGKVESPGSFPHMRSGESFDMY
Summary of the method: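 Binding signal is reported as fluorescence intensity per feature (arbitrary units) from an Axon 4000B scanner. Incubation used 200 nM of each Ni–NTA-purified, N-terminally polyhistidine- and DsRed-fused transcription factor from E. coli BL21-CodonPlus on a double-stranded custom Agilent array for 1 h at 25 °C, with 50 µM zinc acetate in the buffer, followed by washing.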

| Sequence | binding signal |
| --- | --- |
| AGATAATTAAGTATTTTACGTAAAATAAGATAGTATTAATCGGAGTCACCTAGTGCAG | 5240 fluorescence intensity (a.u.) |
| CTAGATTGAGAGCATCTGATTCAATAATTAGACTTTCAATCGGAGTCACCTAGTGCAG | 45100 fluorescence intensity (a.u.) |
| ATTATACTATGATTGTACTGTAATTACATCTGTCAAATTTCGGAGTCACCTAGTGCAG | 24500 fluorescence intensity (a.u.) |
| TGCCAACTTATCCATCAATTGAGATTAATGATTTGGTCTTCGGAGTCACCTAGTGCAG | 13900 fluorescence intensity (a.u.) |
| AAAGAGAACACATAATTGATTTGGAGCACCCAAATAATTTCGGAGTCACCTAGTGCAG | 15200 fluorescence intensity (a.u.) |
| AACGCAATCAGTGGGAGATCAATCGCAAAATCACCATCATCGGAGTCACCTAGTGCAG | 11000 fluorescence intensity (a.u.) |
| TAAGTAGATCGAAAATGTTTCAATCATTTAAATCAGGCGTCGGAGTCACCTAGTGCAG | 4180 fluorescence intensity (a.u.) |
| CTCTCGATTGATTACCTAGTACTACTGCAATTCACATTGTCGGAGTCACCTAGTGCAG | 52200 fluorescence intensity (a.u.) |
| TTGACTGATTGCACGTCCAACCATAATTTCTTTTCGTCCACGGAGTCACCTAGTGCAG | 58600 fluorescence intensity (a.u.) |
| TGGCGGATTGATCTGGAGGTGGGCTTGTTGGGGTTGCTGTCGGAGTCACCTAGTGCAG | 14400 fluorescence intensity (a.u.) |
| TAATATTATATTTAATTTGCATTATTTTAAATATAGTACCCGGAGTCACCTAGTGCAG | 3730 fluorescence intensity (a.u.) |
| GTTTATTTGGGCCTGATTGGCACAGATGGTAGTGCCATGTCGGAGTCACCTAGTGCAG | 31700 fluorescence intensity (a.u.) |
| CTGTTCACACGGATTGATCATTGATGGATCCATGCTGATGCGGAGTCACCTAGTGCAG | 9220 fluorescence intensity (a.u.) |
| TTGTAAATTACCTGCAAGGAAGAATTAACCAAGATGTCTTCGGAGTCACCTAGTGCAG | 5040 fluorescence intensity (a.u.) |
| ATGATGATTGGTTGGTTACGGGCATGTTCAGATTGTAGCCCGGAGTCACCTAGTGCAG | 54900 fluorescence intensity (a.u.) |
| CAGTTAATTGAGTTGATGGCCACTCCTCTGCTGCTCGTCGCGGAGTCACCTAGTGCAG | 60700 fluorescence intensity (a.u.) |
| GTCAATCATTGTTCTATGAGCTAGATGATAAAGATGACAACGGAGTCACCTAGTGCAG | 8180 fluorescence intensity (a.u.) |
| CTTAATGTATGTTGATTTGTCATCACATGTATGATTAGGGCGGAGTCACCTAGTGCAG | 56400 fluorescence intensity (a.u.) |
| TAAGTTAATAGATATTTAACGTTTATAATAAGATTTGTTTCGGAGTCACCTAGTGCAG | 9590 fluorescence intensity (a.u.) |
| ATTTGAAATTTAAATTTTAGCTTTTGCTTTAGTTTATTTGCGGAGTCACCTAGTGCAG | 8720 fluorescence intensity (a.u.) |
| TGTTGATTTGCTACCCTTCCTTCCGTCCTCAACATTATCACGGAGTCACCTAGTGCAG | 31600 fluorescence intensity (a.u.) |

| Sequence | binding signal |
| --- | --- |
| TGGCTCTGATCCATCAATTAGGATTTGCCAGTGCCTCTCCCGGAGTCACCTAGTGCAG | 5390 fluorescence intensity (a.u.) |
| TTGAATCAATGACTGATCATTGCCCAGACTGCTATTTTCCCGGAGTCACCTAGTGCAG | 7090 fluorescence intensity (a.u.) |
| ATGCAGTAATTAATCAATTAACTAATTAACTCACCCCATGCGGAGTCACCTAGTGCAG | 47800 fluorescence intensity (a.u.) |
| AAATGTCTTGTAGATTGATATATTACATGGAACAAAATTTCGGAGTCACCTAGTGCAG | 3240 fluorescence intensity (a.u.) |
| GTATGATTATCTTTCTTCGAGTAATTAACACGAAACGATGCGGAGTCACCTAGTGCAG | 40700 fluorescence intensity (a.u.) |
| ACCATTGATGGTCCCAATTTAAAATATTTGGCCGAATCTTCGGAGTCACCTAGTGCAG | 3840 fluorescence intensity (a.u.) |
| TATTAATTAATTAACCTTAATTAATAAACAGGCAAAAGAACGGAGTCACCTAGTGCAG | 40700 fluorescence intensity (a.u.) |
| AATTAATAATTGCAATAGTTAGGTTATGAAGACTTCAGAGCGGAGTCACCTAGTGCAG | 15300 fluorescence intensity (a.u.) |
| TTTAATTTGTTCATTAAAGACCTAAGAGCTAATAAACGGACGGAGTCACCTAGTGCAG | 23100 fluorescence intensity (a.u.) |
| TTTAATTAAATTTAACATTAAATATATTTTGACTATTTGTCGGAGTCACCTAGTGCAG | 53000 fluorescence intensity (a.u.) |
| TGGTCAGATAGCTAGATTGATATCCCTCTCTCTCTCTCACCGGAGTCACCTAGTGCAG | 13900 fluorescence intensity (a.u.) |
| TCTGATTGCAATCATTCTTGAATTCTGATACATATTGGATCGGAGTCACCTAGTGCAG | 60300 fluorescence intensity (a.u.) |
| GGTTGATTGTGAAGTTAATTATTTAACATCTCAATTATAACGGAGTCACCTAGTGCAG | 32800 fluorescence intensity (a.u.) |
| TTGGATTAGAATTTAATTTGAAGACGACATCCATTGGATACGGAGTCACCTAGTGCAG | 28700 fluorescence intensity (a.u.) |
| ATCGTAGTGTAATTACACTGTAACTTATATGTAATTACACCGGAGTCACCTAGTGCAG | 12100 fluorescence intensity (a.u.) |
| AATTGACGTAATTTCAGGTCGTATTTGTGGTGCAACAACCCGGAGTCACCTAGTGCAG | 16600 fluorescence intensity (a.u.) |
| TCTAGAGAATTAGCCCTGATTATAATGTGAGACTTTGCATCGGAGTCACCTAGTGCAG | 4870 fluorescence intensity (a.u.) |
| GTTTGATTGTTTTCTAGTGTACTACACTTCCCTAGAACGTCGGAGTCACCTAGTGCAG | 55000 fluorescence intensity (a.u.) |
| GAGCAGCAGCTTAATTGGATCATCGAATCTCGCACCGCCACGGAGTCACCTAGTGCAG | 4860 fluorescence intensity (a.u.) |
| ATCAGCTGATTACCTCACTGCATCCGTATGATTCGACTTTCGGAGTCACCTAGTGCAG | 7310 fluorescence intensity (a.u.) |
| CTAAACCGCATAATAATTTACAGAAATGCCCCTCACCTCCCGGAGTCACCTAGTGCAG | 11300 fluorescence intensity (a.u.) |
